High-throughput results (PubChem BioAssay)
IL1B secr inh – inhibitors of inflammasome signaling (IL-1 beta secretion); THP-1 LPS/ATP IL-1B secretion, AlphaLISA, 16 h; stronger effect = lower value; activity change, % at 57.5 µM; hit rate 4.7% among 360,000; AID 743279; in the data active = activity change below about -50%; inconclusive = mostly about -30% to -49%
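Secreted IL-1B measured by AlphaLISA bead assay after 16 h compound exposure of THP-1 cells; compounds (final up to 57.5 uM) added 1 h before LPS (250 ng/mL) and ATP (1.25 mM) stimulation; lower signal means less secretion.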
TDP1 inh – inhibitors of human tyrosyl-DNA phosphodiesterase TDP1; AID 485290; Potency, µM (doses to about 130 µM), for the others: top-dose activity change, negative = inhibition, usual class: inhibitors; hit rate 0.28% among 350,000; recombinant TDP1, AlphaScreen DNA substrate cleavage; Q9NUW8; also: potency is read from the fitted curve at half-maximal effect; nearly all actives have a fitted effect of over 40% in size
Target sequence (Q9NUW8 whole entry, looked up): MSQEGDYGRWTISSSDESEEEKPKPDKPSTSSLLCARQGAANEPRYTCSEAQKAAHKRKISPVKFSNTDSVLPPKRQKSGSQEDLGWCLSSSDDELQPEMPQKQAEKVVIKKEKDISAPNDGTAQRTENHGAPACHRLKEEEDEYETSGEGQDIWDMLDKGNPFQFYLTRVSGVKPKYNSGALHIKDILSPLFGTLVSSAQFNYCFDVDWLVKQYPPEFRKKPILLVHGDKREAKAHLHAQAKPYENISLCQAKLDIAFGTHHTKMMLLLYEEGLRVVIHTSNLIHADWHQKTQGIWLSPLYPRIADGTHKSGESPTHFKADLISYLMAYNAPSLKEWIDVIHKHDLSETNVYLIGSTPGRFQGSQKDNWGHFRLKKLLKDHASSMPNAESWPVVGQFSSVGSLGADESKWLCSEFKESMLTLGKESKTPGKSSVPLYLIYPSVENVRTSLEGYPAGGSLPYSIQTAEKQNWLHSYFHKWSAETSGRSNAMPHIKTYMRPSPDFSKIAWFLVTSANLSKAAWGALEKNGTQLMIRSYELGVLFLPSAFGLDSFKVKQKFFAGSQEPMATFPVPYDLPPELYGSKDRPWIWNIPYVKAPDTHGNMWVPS
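Compounds were preincubated with Tdp1 (1 nM final) for 15 min at room temperature before substrate (15 nM final) started a 5 min reaction; beads (10 ug/ml final) were then added for 10 min before AlphaScreen detection.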
CtBP-E1A blk – blocks the CtBP interaction with E1A; AlphaScreen GST-E1A/His-CtBP binding, 1536-well; stronger effect = lower value; activity change, % (test concentration not listed); hit rate 0.49% among 340,000; in the data active = activity change below about -65%; inconclusive = mostly about -30% to -63%
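Homogeneous bead-based format: GST-tagged E1A captured on glutathione donor beads, His-tagged CtBP on nickel acceptor beads; compounds precede bead addition by 2 h at 37 °C.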
Six1-Eya2 inh – blocks human Six1 binding to Eya2; AlphaScreen GST-Six1/His-Eya2 binding, biochemical; stronger effect = lower value; Q15475+O00167; hit rate 0.56% among 360,000; activity change, % (concentration not given with the values); in the data active = activity change below about -65%; inconclusive = mostly about -30% to -63%
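AlphaScreen with GST-Six1 and His-Eya2 (5X mix: 250 nM and 500 nM), glutathione donor and nickel acceptor beads; buffer 50 mM Tris pH 8.0, 300 mM NaCl, 1 mM TCEP; 1 h at 37 C in the dark.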
DT40 TDP1 no CPT – qHTS for Inhibitors of human tyrosyl-DNA phosphodiesterase 1 (TDP1): qHTS in cells in absence of CPT | DT40 Tdp1-/- hTDP1 cells, no CPT, ATP luminescence, 48 h | Potency, µM (titrated, usually from 46.2 µM), without a hit: top-dose activity change, negative = growth inhibition, most hits filed as inhibitors | hit rate 15% among 420,000; also: potency is read from the fitted curve at half-maximal effect; nearly all actives have a fitted effect of over 55% in size
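Cells were dispensed at 400 per well, compounds added by pin tool, plates incubated ≥48 hr at 37 °C, then CellTiter-Glo added for 30 min at room temperature before luminescence reading. Line: DT40 Tdp1-/- complemented with hTDP1; camptothecin omitted.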
TDP1 cell CPT – growth inhibition of DT40 Tdp1-/-;hTDP1 cells with camptothecin (screen for TDP1 inhibitors); chicken DT40 Tdp1-/-;hTDP1 cells + 20 nM CPT, ATP luminescence, 48 h; Potency, µM (highest dose often 46.2 µM), without a hit: at the highest dose activity change, negative = growth inhibition, actives largely listed as inhibitors; hit rate 12% among 420,000; also: potency is read from the fitted curve at half-maximal effect; nearly all actives have a fitted effect of over 55% in size
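Cell growth measured by CellTiter-Glo luminescence after a minimum 48 h, 37 C compound exposure with 20 nM CPT in Tdp1-knockout DT40 cells stably expressing hTDP1, seeded 400/well; qHTS titration format.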
* = called active by the depositor; u = inconclusive; x = no result shown; [ ] = another dose, or the depositor's remark. Sampled rows, rich in hits. Any-hit rate of the full collection: about 18%. Unless noted, calls follow the shape of the dose curve; as a rule, active = well fitted curve in the direction sought with a large enough effect; inconclusive = small, poorly fitted or top-dose-only effect, or another doubt; inactive = no such curve, though single readings can be large; an effect the other way counts as inactive or inconclusive. % is scaled to controls: 0 for no effect and ±100 for the full control effect.

SMILES	IL1B secr inh	TDP1 inh	CtBP-E1A blk	Six1-Eya2 inh	DT40 TDP1 no CPT	TDP1 cell CPT
COc1ccc(-c2ccc(-c3cc(=O)oc4c(C(C)C)ccc(C)c34)cc2)cc1	41	-1%[56.1 µM]	-1	3	21µM*	23µM*
CCCOc1ccc(-c2nc(SC)[nH]c(=O)c2C#N)cc1OC	x	3%	x	x	u	u
O=C(Nc1cccc(Cl)c1)OCCOC(=O)Nc1cccc(Cl)c1	u	x	-9	2	21µM*	u
O=C(C1CCN(S(=O)(=O)c2cccc3nsnc23)CC1)N1CCc2ccccc21	-1	2%	-7	-6	u	u
O=C(/C=C/c1ccco1)NC(=S)NNC(=O)c1ccco1	73	8%	9	-9	21µM*	16µM*
Cc1ccc(C(=O)Nc2ccc3c4c(cccc24)CC3)cc1[N+](=O)[O-]	-13	-3%	1	-7	u	u
CCc1ccc(C(=O)NCc2ccc(Cl)cc2Cl)cc1	-52*	-3%	20	20	-5%	2%
CCOC(=O)[C@]12CCC=C1N(Cc1ccc(Cl)cc1Cl)C(=O)[C@H](CC(=O)NCC13CC4CC(CC(C4)C1)C3)C2	-10	x	1	-8	21µM*	u
COc1cc(/C=C2\CCc3ccccc3C2=O)cc(OC)c1OC	-101*	8%	16	-2	16µM*	18µM*
COc1ccc(CN2C(=O)N(c3ccc(F)cc3)C(=O)C2CC(=O)Nc2ccccc2)cc1 (stereo not drawn)	x	1%	x	x	13µM*	13µM*
O=C(Nc1ccccc1N1CCOCC1)c1ccc2ccccc2n1	-2	9%	0	9	16µM*	u
CCCCn1c(N)c(N(CC(C)C)C(=O)c2ccncc2)c(=O)[nH]c1=O	4	x	-1	9	-2%	11%
CC(=O)c1ccc(S(=O)(=O)Nc2ccc(S(=O)(=O)N3CCCCC3)cc2)cc1	0	0%	12	7	3%	-20%
O=C(CCCOc1ccccc1)Nc1ccc(Cl)c(S(=O)(=O)N2CCOCC2)c1	u	-1%	0	-1	16µM*	18µM*
N#Cc1ccc(NC(=O)COc2ccccc2C(=O)Nc2ccccc2)cc1	x	x	x	x	u	11µM*
Cc1cccc(OCCOC(=O)c2c(-c3ccccc3)noc2C)c1	33	x	104	56	23µM*	u
CC(C)(C)Cc1nnc(NC(=O)CSc2ccccc2)s1	0	x	8	0	u	u
O=C(Nc1cccc(NC(=O)c2ccco2)n1)c1ccco1	-6	x	-1	-8	u	u
Cc1ccc(OCCCCn2c(CO)nc3ccccc32)cc1	-52*	3%	-7	1	u	23µM*
COC(=O)c1c(-c2cccs2)csc1NC(=O)c1cc(OC)c(OC)c(OC)c1	x	-5%	x	x	5.8µM*	9.2µM*
Cc1nc(-c2ccc(S(=O)(=O)Nc3ccc(C)c(N(C)C)c3)cc2)co1	x	7%	x	x	18µM*	7.3µM*
COc1cc(C=O)c(-c2c(C=O)cc(OC)c3c2OCO3)c2c1OCO2	15	x	-5	5	12µM*	u
CSc1nsc(NN)n1	-3	x	1	-5	-5%	-1%
Cc1cc(F)ccc1C(O)c1ncc(-c2cccc(OCc3ccccc3)c2)[nH]1 (stereo not drawn)	-14	x	-26	-20	16µM*	u
COc1ccc(OC)c(N=c2oc3cc(O)ccc3cc2C(N)=O)c1	-23	-1%	-12	-15	u	15µM*
SMILES	IL1B secr inh	TDP1 inh	CtBP-E1A blk	Six1-Eya2 inh	DT40 TDP1 no CPT	TDP1 cell CPT
Oc1ccc(C[C@H]2CNC(=S)N2CC2CCCN2C[C@H](Cc2ccccc2)N2C[C@H](Cc3ccc(O)cc3)N(CCc3ccccc3)C2=S)cc1 (stereo partly drawn)	u	x	-23	-10	23µM*	23µM*
Cc1ccc(Nc2nnc(-c3ccc(C)c(S(N)(=O)=O)c3)c3ccccc23)cc1	x	-2%	x	x	x	x
COc1ccc(N2C(=O)CC(Sc3n[nH]c(-c4cccc(C)c4)n3)C2=O)cc1 (stereo not drawn)	-30	11%	-9	3	3.7µM*	0.92µM*
COc1ccccc1N1CCN(C(=O)c2ccc3[nH]c4c(c3c2)CCCC4)CC1	-76*	1%	-26	-30	u	u
COc1ccc(CNC(=O)C2(CC3CC(c4ccccc4)=NO3)CCN(C(=O)CCCCCBr)CC2)cc1 (stereo not drawn)	-9	x	-4	-4	u	9.2µM*
Cc1ccc(/C=N/N2CCCCC2)o1	-17	5%	-24	-2	u	-14%
COc1ccc(CNC(=O)COC(=O)c2c(NC(C)=O)sc(C)c2C)cc1OC	u	x	-16	-21	23µM*	u
CN(C)CCNC(=O)C1CCN(Cc2cc3ccccc3n2Cc2ccccc2)CC1	x	1%	x	x	16µM*	21µM*
Cc1cc(Cl)ccc1OCCCC(=O)N1CCN(S(=O)(=O)c2ccccc2)CC1	-87*	2%	2	7	u	u
CCOc1c(Cl)cc(/C=C/C(=O)N(CC)CC(=O)Nc2ccc(NC(C)=O)cc2)cc1OC	-21	1%	-25	-1	u	8%
Cc1cc(C)n(CC2CC(=O)N(c3cc(Cl)cc(Cl)c3)C2=O)n1 (stereo not drawn)	27	5%	8	6	-1%	2%
CC1CCCN(C(=O)CN2C(=O)NC(C)(c3ccc4ccccc4c3)C2=O)C1 (stereo not drawn)	-4	0%	3	-1	u	u
NC(=O)COC(=O)[C@H](Cc1c[nH]c2ccccc12)NC(=O)c1ccc(F)cc1	34	-6%	5	-4	-9%	-14%
Cc1ccc(C2CC(C(F)F)n3ncc(C(=O)Nc4c(C)nn(Cc5c(F)cccc5Cl)c4C)c3N2)cc1 (stereo not drawn)	-22	12%[56.1 µM]	-18	-20	18µM*	u
Cc1noc(C)c1C(=O)N1CCN(Cc2ccccc2)CC1	0	3%	-5	1	5%	u
O=C(Nc1cccc(-c2cccc(Cl)c2)c1)C1CCN(Cc2ccon2)CC1	-61*	1%	-3	-6	29µM*	13µM*
CCN(CC)C(=S)SSC(=S)N(CC)CC	-110*	12%[56.1 µM]	u	u	0.15µM*	0.021µM*
CCCCCC1OC1C/C=C\C/C=C\C/C=C\CCCC(=O)O (stereo not drawn)	x	10%	x	x	x	x
